These results are taken from PubChem BioAssay (EPA / NIEHS).

What is called AC50 is the concentration giving half of the maximal activity seen.

Calls of active or inactive are those of the source. The calls were made as follows: active = hit-call score of the fitted dose curve at least 0.9, where 1 is the maximum; inactive = score below 0.9.

Assay [1] in a line: UKN5_HCS_SBAD2_cell_viability: Viability Assessment in the University of Konstanz (UKN) Leist Lab Neurite Outgrowth Assay in human iPSC-derived immature Dorsal Root Ganglia Neurons (UKN5) (AID 2284056). The procedure, abridged: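 iPSC-derived immature peripheral neurons (SBAD2) seeded on Matrigel with CHIR99021, SU5402 and DAPT, dosed 1 h later for 24 h. Viability from Hoechst H-33342 and calcein-AM live staining, high-content imaging; bidirectional fit versus DMSO.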

Assay [2] in a line: UKN5_HCS_SBAD2_neurite_outgrowth: University of Konstanz (UKN) Leist Lab Neurite Outgrowth Assay in human iPSC-derived immature Dorsal Root Ganglia Neurons (UKN5) (AID 2284070). The following applies: actives raise or lower the signal. The procedure, abridged: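 Thaw, seed on Matrigel (100.000 cells/cm2), dose 1 h later; at 23 h live-stain with H-33342 and calcein-AM for 60 min; image at 24 h. Neurite area fitted bidirectionally vs DMSO.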

Assay [3] can be described thus: UKN2_HCS_IMR90_neural_migration: University of Konstanz (UKN) Leist Lab Neural Crest Cell Migration Assay in human induced IMR90 Pluripotent Stem Cells (UKN2) (AID 2284204). The following applies: actives raise or lower the signal. Summed up: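 Using a 96-well stopper format with PLO/laminin/fibronectin coating, neural crest cells from iPSC migrate in cytokine-supplemented N2-S medium; after 24 h, chemicals are applied for a further 24 h, then cells are imaged after dye staining.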

Assay [4] is described as follows: UKN4_HCS_LUHMES_neurite_outgrowth: University of Konstanz (UKN) Leist Lab Neurite Outgrowth Assay in human LUHMES cells (UKN4) (AID 2284206). As to conditions: actives raise or lower the signal. The procedure, abridged: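 Human LUHMES cells were differentiated for two days, replated and treated with chemicals for 24 h. Neurite outgrowth was quantified as calcein-stained neurite area by HCS imaging, fitted bidirectionally relative to DMSO.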

Assay [5] in a line: UKN4_HCS_LUHMES_cell_viability: Viability Assessment in the University of Konstanz (UKN) Leist Lab Neurite Outgrowth Assay in human LUHMES cells (UKN4) (AID 2284232). Summed up:
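Cells switched to differentiation medium at day 0, replated on day 2 in medium lacking cAMP and GDNF, and compound-treated once attached. Live staining began 23.5 h later, imaging followed at 24 h.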

Assay [6] is described as follows: UKN2_HCS_IMR90_cell_viability: Viability Assessment in the University of Konstanz (UKN) Leist Lab Neural Crest Cell Migration Assay in human induced IMR90 Pluripotent Stem Cells (UKN2) (AID 2284233).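 Also: viability of neural crest cells differentiated from IMR90 iPSC measured by calcein-AM fluorescence imaging; cells exposed to compound for 24 h after a 24 h migration phase.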 The procedure, abridged:
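cMINC format, iPSC-derived neural crest (IMR90); 24 h migration (EGF/FGF, N2-S), then 24 h toxicant. Calcein-AM/H-33342 stain 30 min; fluorescence intensity by HCS; DMSO-normalised, bidirectional fitting.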

For the compound `O.O=S(=O)([O-])[O-].[Mn+2]`, the AC50 in assay [1] is 18.8 µM (active); in assay [6], 50 µM (active). Moreover, the compound was called inactive in assay [2], in assay [3], in assay [4] and in assay [5].
